According to PubChem BioAssay AID1159580 (chemical genetic matrix, 2015):
In all, about 5,500 compounds went through this assay and about 2,000 (36%) were called active. About 18% were inconclusive and are not listed. Cut-off read from the data, not from the text of the source: active = normalized growth mostly below about 0.91 (no sharp cut-off); inconclusive = no clear call, values can overlap the other calls; inactive = mostly above about 0.92. The list shows a part of the results.

Test: chemical genetic growth profiling, strain panel (AID 1159580);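 note: tested at 20 µM; growth read once vehicle control cultures reached saturation at 30 °C; 1 = growth at the plate median or of vehicle wells; lower values mean less growth of the strain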
Settings: growth OD

Measured: normalized growth

COc1cc2cc[n+]3cc4c(OC)c(OC)ccc4cc3c2cc1OC
inactive: S. cerevisiae deletion strains, locus YJR075W, strain HOC1, stronger effect = lower value 0.979 | S. cerevisiae deletion strains, locus YKL009W, strain mrt4, stronger effect = lower value 0.965 | S. cerevisiae deletion strains, locus YKL068W, stronger effect = lower value 0.963 | S. cerevisiae deletion strains, locus YKL085W, strain MDH1 (second series), stronger effect = lower value 0.992 | S. cerevisiae deletion strains, locus YKL085W, strain MDH1, stronger effect = lower value 0.992 | S. cerevisiae deletion strains, locus YKL160W, strain elf1, stronger effect = lower value 0.976 | S. cerevisiae deletion strains, locus YKL190W, strain CNB1, stronger effect = lower value 0.982 | S. cerevisiae deletion strains, locus YKR001C, strain vps1, stronger effect = lower value 0.99 | S. cerevisiae deletion strains, locus YKR026C, strain gcn3, stronger effect = lower value 0.985 | S. cerevisiae deletion strains, locus YKR091W, strain srl3, stronger effect = lower value 0.976 | S. cerevisiae deletion strains, locus YLL001W, strain dnm1, stronger effect = lower value 0.965 | S. cerevisiae deletion strains, locus YLL026W, stronger effect = lower value 0.97 | S. cerevisiae deletion strains, locus YLL041C, strain sdh2, stronger effect = lower value 0.99 | S. cerevisiae deletion strains, locus YLR027C, strain aat2, stronger effect = lower value 0.962 | S. cerevisiae deletion strains, locus YLR039C, strain RIC1, stronger effect = lower value 0.938 | S. cerevisiae deletion strains, locus YLR058C, strain SHM2, stronger effect = lower value 0.985 | S. cerevisiae deletion strains, locus YLR102C, strain apc9, stronger effect = lower value 0.959 | S. cerevisiae deletion strains, locus YLR113W, strain HOG1, stronger effect = lower value 1.02 | S. cerevisiae deletion strains, locus YLR221C, strain rsa3, stronger effect = lower value 0.968 | S. cerevisiae deletion strains, locus YLR258W, strain gsy2, stronger effect = lower value 0.993 | S. cerevisiae deletion strains, locus YLR262C, strain YPT6 (second series), stronger effect = lower value 1.01 | S. cerevisiae deletion strains, locus YLR262C, strain YPT6, stronger effect = lower value 0.926 | S. cerevisiae deletion strains, locus YLR268W, strain sec22, stronger effect = lower value 1 | S. cerevisiae deletion strains, locus YLR320W, strain mms22, stronger effect = lower value 0.979 | S. cerevisiae deletion strains, locus YLR330W, strain CHS5, stronger effect = lower value 0.977 | S. cerevisiae deletion strains, locus YLR342W, strain FKS1 (second series), stronger effect = lower value 0.96 | S. cerevisiae deletion strains, locus YLR342W, strain FKS1, stronger effect = lower value 0.981 | S. cerevisiae deletion strains, locus YLR357W, strain rsc2, stronger effect = lower value 0.95 | S. cerevisiae deletion strains, locus YLR370C, strain arc18, stronger effect = lower value 0.981 | S. cerevisiae deletion strains, locus YLR371W, strain rom2, stronger effect = lower value 0.952 | S. cerevisiae deletion strains, locus YLR384C, strain iki3, stronger effect = lower value 0.977 | S. cerevisiae deletion strains, locus YLR418C, strain cdc73, stronger effect = lower value 1 | S. cerevisiae deletion strains, locus YML016C, strain PPZ1, stronger effect = lower value 0.985 | S. cerevisiae deletion strains, locus YML032C, strain rad52, stronger effect = lower value 0.955 | S. cerevisiae deletion strains, locus YML120C, strain ndi1, stronger effect = lower value 0.978 | S. cerevisiae deletion strains, locus YML124C, strain tub3, stronger effect = lower value 0.985 | S. cerevisiae deletion strains, locus YMR058W, strain fet3, stronger effect = lower value 0.973 | S. cerevisiae deletion strains, locus YMR078C, strain ctf18, stronger effect = lower value 0.986 | S. cerevisiae deletion strains, locus YMR125W, strain sto1, stronger effect = lower value 0.938 | S. cerevisiae deletion strains, locus YMR129W, stronger effect = lower value 0.987 | S. cerevisiae deletion strains, locus YMR205C, strain PFK2, stronger effect = lower value 0.961 | S. cerevisiae deletion strains, locus YMR223W, strain ubp8, stronger effect = lower value 0.97 | S. cerevisiae deletion strains, locus YMR231W, strain pep5, stronger effect = lower value 0.988 | S. cerevisiae deletion strains, locus YMR263W, strain SAP30, stronger effect = lower value 0.988 | S. cerevisiae deletion strains, locus YMR307W, strain GAS1, stronger effect = lower value 1.1 | S. cerevisiae deletion strains, locus YNL067W, strain RPL9B, stronger effect = lower value 0.982 | S. cerevisiae deletion strains, locus YNL071W, strain lat1, stronger effect = lower value 0.988 | S. cerevisiae deletion strains, locus YNL128W, strain TEP1, stronger effect = lower value 0.995 | S. cerevisiae deletion strains, locus YNL153C, strain GIM3, stronger effect = lower value 0.999 | S. cerevisiae deletion strains, locus YNL183C, strain NPR1, stronger effect = lower value 0.95 | S. cerevisiae deletion strains, locus YNL209W, strain ssb2, stronger effect = lower value 0.982 | S. cerevisiae deletion strains, locus YNL233W, strain BNI4, stronger effect = lower value 1 | S. cerevisiae deletion strains, locus YNL248C, strain rpa49, stronger effect = lower value 0.968 | S. cerevisiae deletion strains, locus YNL250W, strain rad50, stronger effect = lower value 0.968 | S. cerevisiae deletion strains, locus YNL271C, strain bni1, stronger effect = lower value 0.975 | S. cerevisiae deletion strains, locus YNL298W, strain CLA4, stronger effect = lower value 0.984 | S. cerevisiae deletion strains, locus YNL307C, strain MCK1, stronger effect = lower value 0.985 | S. cerevisiae deletion strains, locus YNL322C, strain KRE1 (second series), stronger effect = lower value 0.959 | S. cerevisiae deletion strains, locus YNL322C, strain KRE1, stronger effect = lower value 0.98 | S. cerevisiae deletion strains, locus YNR049C, strain mso1, stronger effect = lower value 0.972 | S. cerevisiae deletion strains, locus YNR052C, strain pop2, stronger effect = lower value 0.98 | S. cerevisiae deletion strains, locus YOL006C, strain TOP1, stronger effect = lower value 1.02 | S. cerevisiae deletion strains, locus YOL012C, strain htz1 0.901 | S. cerevisiae deletion strains, locus YOL147C, strain pex11, stronger effect = lower value 0.988 | S. cerevisiae deletion strains, locus YOR001W, strain rrp6, stronger effect = lower value 0.987 | S. cerevisiae deletion strains, locus YOR061W, strain CKA2, stronger effect = lower value 0.98 | S. cerevisiae deletion strains, locus YOR069W, strain VPS5, stronger effect = lower value 0.993 | S. cerevisiae deletion strains, locus YOR070C, strain gyp1, stronger effect = lower value 0.984 | S. cerevisiae deletion strains, locus YOR080W, strain dia2, stronger effect = lower value 0.965 | S. cerevisiae deletion strains, locus YOR083W, strain WHI5, stronger effect = lower value 0.964 | S. cerevisiae deletion strains, locus YOR106W, strain vam3, stronger effect = lower value 0.998 | S. cerevisiae deletion strains, locus YOR136W, strain idh2, stronger effect = lower value 0.986 | S. cerevisiae deletion strains, locus YOR144C, strain elg1, stronger effect = lower value 0.983 | S. cerevisiae deletion strains, locus YOR184W, strain ser1, stronger effect = lower value 0.933 | S. cerevisiae deletion strains, locus YOR231W, strain MKK1, stronger effect = lower value 1.03 | S. cerevisiae deletion strains, locus YOR265W, strain rbl2, stronger effect = lower value 0.989 | S. cerevisiae deletion strains, locus YOR270C, strain vph1, stronger effect = lower value 0.937 | S. cerevisiae deletion strains, locus YOR290C, strain snf2, stronger effect = lower value 0.946 | S. cerevisiae deletion strains, locus YOR316C, strain cot1, stronger effect = lower value 0.988 | S. cerevisiae deletion strains, locus YPL051W, strain arl3, stronger effect = lower value 0.997 | S. cerevisiae deletion strains, locus YPL055C, strain LGE1, stronger effect = lower value 0.984 | S. cerevisiae deletion strains, locus YPL078C, strain atp4, stronger effect = lower value 0.986 | S. cerevisiae deletion strains, locus YPL106C, strain sse1, stronger effect = lower value 0.953 | S. cerevisiae deletion strains, locus YPL240C, strain hsp82, stronger effect = lower value 0.982 | S. cerevisiae deletion strains, locus YPL256C, strain CLN2, stronger effect = lower value 1.03 | S. cerevisiae deletion strains, locus YPR119W, strain clb2, stronger effect = lower value 0.979 | S. cerevisiae deletion strains, locus YPR141C, strain kar3, stronger effect = lower value 0.988 | S. cerevisiae deletion strains, locus YPR163C, strain tif3, stronger effect = lower value 0.988 | S. cerevisiae deletion strains, locus YPR167C, strain met16, stronger effect = lower value 0.984 | S. cerevisiae deletion strains, strain wtn01, stronger effect = lower value 0.971 | S. cerevisiae strains, strain wild type, stronger effect = lower value 0.985
